Our source for the PBM binding z-score values is the supplement of paper PMC6555819.

Common to all, as to test: PBM binding z-score (relative to random genomic background probes); higher = stronger binding; sequences stand for … in GC…GCGATTGACAGCGTAGAATGAAGG
Test [1] deals with FXR:RXRa (NR concentration 270 nM, RXRa partner concentration 90 nM). In a few lines:
(§1)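 The probes on custom Agilent 4×180K protein-binding microarrays were double-stranded, with 34-nt variable regions bearing direct-repeat seeds, single-nucleotide variants, half-site ablations and random human genomic background sequences. Incubation lasted 1 h with ligand-free nuclear receptor dimers in PBS pH 7.4, 2% milk, 0.02% Triton X-100, 1 mM DTT, 0.2 mg/mL BSA and 0.4 mg/ml salmon testes DNA. Antibodies against each partner (one per run) detected bound dimers, and fluorescence scans were regression-normalized. Binding z-scores take the random background probes as reference.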

The test system of test [2] is LXRa:RXRa (NR concentration 270 nM, RXRa partner concentration 90 nM). In a few lines: as §1
Test [3] relates to LXRa homodimer (NR concentration 270 nM). In a few lines: as §1
The subject of test [4] is LXRb:RXRa (NR concentration 270 nM, RXRa partner concentration 90 nM). In a few lines: as §1
In test [5] the test system is LXRb homodimer (NR concentration 270 nM). In short, it runs like this:
as §1

Test [6] concerns PPARa:RXRa (NR concentration 270 nM, RXRa partner concentration 90 nM). In short, it runs like this: as §1
Test [7] relates to PPARg:RXRa (NR concentration 180 nM, RXRa partner concentration 90 nM). In short, it runs like this: as §1
For test [8], the system named is PPARg:RXRa 270nM:90nM, anti-RXR (NR concentration 270 nM, RXRa partner concentration 90 nM). In short, it runs like this:
as §1

Test [9] concerns PPARg:RXRa 30nM:10nM, anti-RXR (NR concentration 30 nM, RXRa partner concentration 10 nM). In short, it runs like this:
as §1

For test [10], the system named is PPARg:RXRa 90nM:30nM, anti-RXR (NR concentration 90 nM, RXRa partner concentration 30 nM). In a few lines: as §1
The test system of test [11] is PPARg:RXRa DBDmut IVT, anti-RXR (DBD mutation: RXRa K156A/R161A, NR concentration 270 nM, RXRa partner concentration 90 nM). In short, it runs like this: as §1
Test [12] concerns PPARg:RXRa IVT, anti-PPARg (NR concentration 270 nM, RXRa partner concentration 90 nM). In a few lines:
as §1

Test [13] deals with PPARg DBDmut:RXRa IVT, anti-PPARg (DBD mutation: PPARg1 K132A/R137A, NR concentration 270 nM, RXRa partner concentration 90 nM). In short, it runs like this:
as §1

The test system of test [14] is PPARg DBDmut IVT, anti-PPARg (DBD mutation: PPARg1 K132A/R137A, NR concentration 270 nM). In a few lines:
as §1

Test [15] deals with PPARg homodimer (NR concentration 180 nM). In short, it runs like this:
as §1

Test [16] relates to PXR:RXRa (NR concentration 270 nM, RXRa partner concentration 90 nM). In a few lines:
as §1

In test [17] the test system is PXR homodimer (NR concentration 270 nM). In short, it runs like this: as §1
The test system of test [18] is RARa:RXR (NR concentration 270 nM, RXRa partner concentration 90 nM). In a few lines:
as §1

Test [19] concerns RARa homodimer (NR concentration 270 nM). In short, it runs like this: as §1
Test [20] concerns RARb:RXRa (NR concentration 270 nM, RXRa partner concentration 90 nM). In a few lines:
as §1

For the sequence TCACATAGGTAAACAGGTGAAAGTCCGTAAGTTA, the PBM binding z-score in [1] is 0.14; in test [2], 0.698; in test [3], 0.285; in [4], 0.803; in [5] it was -0.368; in [6], 2.06. Besides, the PBM binding z-score in test [7] is 1.27; in test [8], 2.75; in [9] it was 3.62; in test [10], 3.11; in test [11], 2.55; in test [12], 2.23. The PBM binding z-score in test [13] was determined as 0.587; in test [14] it was 0.655; in test [15] it was 1.1; in test [16], 0.542; in test [17], 0.449; in test [18], 0.976. In addition, the results for the PBM binding z-score in test [19] and in test [20] were -0.0341 and 0.847, respectively.

For CTCGAAAGGTCGGTTGACGTGAGTATACGGATAA, the PBM binding z-score was determined as 1.71 in test [1]; 1.46 in [2]; 0.0257 in [3]; 1.44 in [4]; 0.0927 in test [5]; 2.2 in test [6]. The PBM binding z-score in test [7] came to 0.565; in test [8], 0.822; in [9] it was 0.194; in test [10] it was 0.528; in test [11], 0.129; in [12], 0.68. Besides, the PBM binding z-score in test [13] was 0.821; in test [14] it was 0.0479; in test [15], 0.644; in test [16], 1.01; in test [17], -0.25; in [18], 1.5. The results for the PBM binding z-score in [19] and in test [20] were -0.0456 and 2.91, respectively.

In the case of CCTAATTGGTCAAGGTCACACACGCTATAGGTAC, the PBM binding z-score turned out to be 4.21 in test [1]; 4.15 in [2]; 2.33 in [3]; 4.22 in test [4]; 1.18 in test [5]; 4.36 in test [6]. Moreover, the PBM binding z-score in [7] stood at 3.13; in test [8], 3.45; in [9], 1.13; in test [10] it was 2.69; in test [11] it was 2.69; in test [12], 3.49. The PBM binding z-score was 1.13 in [13]; 1.42 in test [14]; 3.47 in [15]; 4.32 in [16]; 1.9 in test [17]; 4.28 in test [18]. The PBM binding z-score stood at 2.79 in [19] and 4.22 in [20].

For the sequence GCAGACAGGTGAAACGCAGTTAACTCAGGGTGGC, the PBM binding z-score in test [1] was -0.413; in test [2], -0.168; in [3] it was -0.315; in test [4], -0.381; in test [5], -1.38; in [6], 0.714. Moreover, the PBM binding z-score in [7] was 0.486; in [8], -0.149; in test [9], -0.977; in test [10], -0.452; in [11] it was 0.917; in [12], 0.29. For the same sequence, the PBM binding z-score in test [13] was -1.71; in test [14], -0.986; in test [15], -0.869; in test [16] it was -0.255; in test [17], -0.841; in test [18], 0.164. The results for the PBM binding z-score in test [19] and in test [20] were -0.965 and 0.589, respectively.

As for TTTATTAGTTGATTAGGGCAACCGAAACAGCGGA, the PBM binding z-score in test [1] worked out at 0.664; in test [2], 0.617; in [3], 0.865; in [4] it was 0.942; in test [5], 1.33; in test [6], 1.15. Moreover, the PBM binding z-score worked out at 0.565 in test [7]; 1.71 in test [8]; 1.69 in [9]; 1.72 in test [10]; 1.46 in [11]; 2.1 in test [12]. The PBM binding z-score in test [13] was 1.84; in [14], 1.94; in test [15], 1.68; in test [16], 0.473; in test [17], 0.839; in test [18] it was 0.832. In addition, the PBM binding z-score stood at 2.38 in test [19] and 1.24 in [20].

Regarding TCTAGCAGGCAAGAGGGTCACTCAAGAGGTACGG, the PBM binding z-score is 0.555 in test [1]; 0.86 in [2]; -0.678 in [3]; 1.18 in [4]; -1.24 in test [5]; 2.25 in test [6]. The PBM binding z-score was 1.01 in test [7]; 1.76 in test [8]; 1.7 in [9]; 1.82 in test [10]; 0.584 in test [11]; 0.0219 in test [12]. For the same sequence, the PBM binding z-score in test [13] is -0.412; in test [14] it was -0.872; in test [15], 0.722; in [16], 1.62; in test [17], -0.663; in test [18] it was 2.3. Further, the PBM binding z-score in [19] was -0.406; in test [20], 1.92.

On to GCTCGGAGGACAAGGTCAGACCTTTGTCCGTAGA, for which the PBM binding z-score in [1] is 2.03; in [2], 2.52; in [3], -0.219; in test [4] it was 1.95; in test [5], 0.0255; in test [6], 3.08. Moreover, the PBM binding z-score is 1.88 in test [7]; 2.61 in test [8]; -0.0164 in [9]; 1.74 in test [10]; -0.401 in test [11]; 1.17 in [12]. In addition, the PBM binding z-score in [13] was -0.273; in test [14] it was -0.216; in test [15], 0.937; in [16], 2.18; in test [17] it was -0.193; in test [18], 2.61. The PBM binding z-score in test [19] is -0.422; in [20], 3.67.
